Screening data from PubChem BioAssay.
In the library only some 11% were active in any assay of this set; here they are far more common.
Pf growth 48h: Primary qHTS for delayed death inhibitors of the malarial parasite plastid, 48 hour incubation; P. falciparum luciferase growth in erythrocytes, 48 h; Potency, µM (highest dose often 28.7 µM), for inactives: at the highest dose activity change, negative = inhibition, actives largely listed as inhibitors; 5.9% of 310,000 active; note: % is set by controls: 0 for no effect and ±100 for the full control effect
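Firefly luciferase activity from engineered P. falciparum reports growth; inhibitors lower the luminescent signal. Cultures contained 2% hematocrit erythrocytes at 0.1% final parasitemia.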
NS1 function inh: qHTS Assay for Inhibitors of Influenza NS1 Protein Function. Potency, µM (top dose mostly 46.1 µM), inactives show at the highest dose activity, positive = more growth. 0.4% of 270,000 active. AID 2326, 2010; calls by dose curve; note: actives are rising curves; nearly all actives have a fitted effect of over 50% in size
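OD600 was taken as the measure of yeast growth restored by compound in an NS1-expressing S. cerevisiae strain. Cells had been washed out of glucose medium and diluted 1:100 into galactose -URA medium, pH 6.0.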
Sm TGR inh: qHTS Assay for the Inhibitors of Schistosoma Mansoni Peroxiredoxins; Schistosoma mansoni thioredoxin glutathione reductase (TGR), Q962Y6; purified TGR, DTNB reduction, TNB absorbance 405 nm; Potency, µM (highest dose often 114 µM), for inactives: at the highest dose activity change, negative = inhibition, most hits filed as inhibitors; 3% of 360,000 active; note: % is set by controls: 0 for no effect and ±100 for the full control effect; nearly all actives have a fitted effect of over 60% in size
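TGR 20 nM + NADPH 100 uM (dispensed conc.), cpd preinc 15 min RT; start with NADPH (500 uM addition) then DTNB (15 mM addition). Kinetic TNB absorbance, 405 nm filter. Four-parameter Hill fit across titration.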
Pf growth 96h: Primary qHTS for delayed death inhibitors of the malarial parasite plastid, 96 hour incubation; Potency, µM (top dose mostly 28.7 µM), inactives show at the top dose activity change, negative = inhibition, actives largely listed as inhibitors; 6.9% of 320,000 active; P. falciparum luciferase reporter growth, 96 h; note: % is set by controls: 0 for no effect and ±100 for the full control effect
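Parasite growth measured via integrated firefly luciferase reporter in P. falciparum. Infected erythrocytes at 2% hematocrit, 0.05% parasitemia final were treated 96 hours at 37 C under 5% CO2, and luminescence was read.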
AMA1-RON2 inh: qHTS for Inhibitors of AMA1-RON; Towards Development of Antimalarial Drug Lead: Primary Screen; Plasmodium falciparum AMA1 (3D7) - RON2 peptide interaction; AlphaScreen AMA1-biotinylated RON2 peptide binding; Potency, µM (doses to about 58.2 µM), for inactives: at the highest dose activity change, negative = inhibition, usual class: inhibitors; 0.2% of 360,000 active; AID 720542, 2013;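 note: 0% = vehicle wells and -100% = peptide control; nearly all actives have a fitted effect of over 45% in size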
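AMA1 (3D7) with his tag at 25 nM final met compounds first, then biotinylated RON2 peptide at 25 nM; detection used donor plus acceptor beads, 10 µg/mL apiece, read by AlphaScreen after 30 min at room temperature.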
* hit, by the source's call; ? = inconclusive; nt = not tested or not shown; [ ] = dose if it differs, or a comment. Unless noted, calls come from the whole dose curve; as a rule, active = well fitted curve in the direction sought with a large enough effect; inconclusive = small, poorly fitted or top-dose-only effect, or another doubt; inactive = no such curve, though single readings can be large; an effect the other way counts as inactive or inconclusive. Potency is the fitted concentration of half-maximal effect.

SMILES	Pf growth 48h	NS1 function inh	Sm TGR inh	Pf growth 96h	AMA1-RON2 inh
COc1cccc(NC(=O)CSc2nc3c(c(=O)n2C)SC(C)C3)c1 (stereo unspecified)	12µM*	-45%	-12%	9.3µM*	-2%
COc1ccc(-c2nc(CS(=O)CC(=O)NCc3ccco3)c(C)o2)cc1 (stereo unspecified)	nt	?	0%	?	-4%
CCNc1ccc2noc3c2c1C(=O)c1ccccc1-3	35%	16%	2%	?	?
C/C(=N\NC(=O)CN1CCCCC1)c1ccccc1O	?	2%	15%	32%	96%
Cc1cccc(NS(=O)(=O)c2ccc(-c3cnc(C4CC4)o3)cc2)c1C	?	-79%	3%	6.6µM*	0%
O=C(c1ccncc1)c1ccc(N2CCN(C3CC(=O)N(Cc4cccs4)C3=O)CC2)cc1 (stereo unspecified)	-21%	-6%	?	?	-7%
CC1CCCCN1C(=O)c1ccc2c(c1)N(Cc1ccc(Cl)cc1)C(=O)c1ccccc1S2=O (stereo unspecified)	nt	nt	4%	nt	nt
O=C(Nc1ccccc1-c1ccccc1)NC1CC2CCCC(C1)N2Cc1ccc(F)cc1 (stereo unspecified)	12µM*	-1%	nt	34%	-12%
Cc1ccc(Nc2cc(C)nc3ncnn23)c(C)c1	-10%	-1%	16%	1.5µM*	5%
CSc1ccc(-c2nc(CN3CCCCC3c3cccnc3)c(C)o2)cc1 (stereo unspecified)	8.3µM*	-3%	-16%	-26%	-24%
CCOc1ccccc1NC(=O)c1cc(C(=O)c2cc(OC)ccc2O)coc1=N	4.7µM*	-12%	4%	2.3µM*	-7%
CCN(CC(=O)NCc1cccs1)C(=O)c1ccc(NS(=O)(=O)c2ccc(C(C)=O)cc2)cc1	2%	nt	-31%	-4%	-1%
CC(C)c1onc(C(=O)NC(C)c2ccccc2)c1[N+](=O)[O-] (stereo unspecified)	3%	nt	40µM*	49%	-13%
COc1cccc(CNC(=O)Cn2c(SCC(=O)Nc3ccc(F)cc3)nc3ccccc32)c1	nt	nt	-1%	nt	nt
CCC(C)(C)n1nnnc1CN(Cc1cc2cc(OC)c(OC)cc2[nH]c1=O)C1CCCC1	8%	6%	25µM*	67%	3%
CCc1cccc(CC)c1-n1nnc2c(sc3nc(C)cc(C)c32)c1=O	nt	nt	4%	nt	nt
CCc1ccccc1NC(=O)N[C@@H](C)C(=O)O	7%	7%	1%	9.3µM*	7%
CC1S/C(=N/N=C/c2ccco2)N(Cc2ccc(F)cc2)C1=O (stereo unspecified)	-2%	-9%	32µM*	15%	-10%
O=C1c2ccccc2C(=O)N1CN(C(=O)c1ccccc1[N+](=O)[O-])c1ccc(F)cc1	12%	-6%	5%	?	-6%
Cc1ccc([C@H]2N[C@]3(CCCN(Cc4cccn4C)C3=O)[C@H]3C(=O)N(Cc4ccccc4)C(=O)[C@@H]23)cc1	nt	nt	nt	nt	7%
CCn1ccnc1CNCc1cn(-c2cc(C)ccc2C)nc1-c1ccccc1	?	-3%	-10%[57.1 µM]	?	25%
CCC1Oc2ccc(C)cc2N(CC(=O)N(Cc2cccnc2)Cc2ccc(C)o2)C1=O (stereo unspecified)	12µM*	-18%	-13%	251%	-2%
CSc1nnc(CCCCCNC(=O)OC(C)(C)C)o1	10%	-2%	14%	-5%	-5%
Cc1ccc(NC(=O)CN(C)S(=O)(=O)c2cccc3cccnc23)cc1F	?	-17%	-3%	?	0%
CCc1ccc(OCC(=O)Nc2ccncc2)c(Br)c1	68%	-78%	-3%	-17%	6%
SMILES	Pf growth 48h	NS1 function inh	Sm TGR inh	Pf growth 96h	AMA1-RON2 inh
O=C1CSC(=S)N1c1cccnc1	nt	-80%	5%[11.4 µM]	13µM*	15%
Cc1ccc(OCCNC(=O)/C=C/c2ccccc2)cc1C	-12%	-14%	1%	15%	2%
Cc1cc(C)n(CC(O)COc2cccc(OCC(O)Cn3nc(C)cc3C)c2)n1 (stereo unspecified)	-28%	5%	1%	0%	8%
Cc1cccn2c(=O)c3cc(C#N)c(=NC(=O)c4ccncc4)n(CCCOC(C)C)c3nc12	4.1µM*	18%	?	6.6µM*	4%
CCc1noc(C)c1C(=O)Nc1cccc(S(=O)(=O)N2CCCCCC2)c1	?	nt	-12%	-18%	0%
CC(C)(C)C1=CC(=Nc2ccccc2N)C=C(C(C)(C)C)C1=O	0%	14%	2%	3%	11µM*
O=c1n(S(=O)(=O)c2cccc3cccnc23)c2ccccc2n1S(=O)(=O)c1cccc2cccnc12	nt	14%	0%	6.6µM*	2%
COc1cccc(-n2c(SCC(=O)Nc3nccs3)nnc2-c2ccoc2C)c1	8.3µM*	-24%	-3%	145%	-2%
COC(=O)c1ccccc1NC(=S)NC(=O)COc1ccccc1	17%	12%	22µM*	?	19%
O=[N+]([O-])c1ccc(C[n+]2cccc3c4ccccc4ccc32)cc1	14%	nt	7%	17%	-23%
O=C(N/N=C/c1c(O)ccc2ccccc12)c1ccc[n+](CCO)c1	9.3µM*	-30%	1%	5.2µM*	?
CCc1nnc(N2C(=O)c3ccccc3C2(O)c2ccccc2)s1 (stereo unspecified)	-10%	-2%	11%	7%	0%
O=C(NC1CCCC1)c1cc(COc2ccc3ncccc3c2)on1	-20%	-8%	13%	-6%	-8%
Cc1cc(NCc2ccccn2)n2c(nc3ccccc32)c1C#N	?	-3%	-8%[57.1 µM]	89%	9%
Nc1cc2c(cc1O)CCCC2	?	4%	40µM*	?	-4%
CC(C)[C@@H](C(=O)NC1CCN(Cc2ccccc2)CC1)N1C(=O)N2CCc3c([nH]c4ccccc34)[C@@]2(C)C1=O	?	5%	2%	7.4µM*	-16%
COc1ccc(C(=O)NCc2nnc(SCC(=O)N3CCOCC3)o2)cc1OC	7%	nt	0%	?	-7%
CCOC(=O)Cc1csc(NC(=O)Cc2ccccc2[N+](=O)[O-])n1	12%	nt	2%	?	1%
COCCn1c(-c2ccc(C)cc2)nc2oc3cc(OC)ccc3c(=O)c2c1=O	4.1µM*	-6%	-12%	?	-7%
COc1ccc(-c2nn(-c3ccccc3)cc2C(=O)N2CCN(S(=O)(=O)c3ccccc3C#N)CC2)cc1	?	nt	-1%	9.3µM*	-9%
